Laboratory results from PubChem BioAssay AID1839 (Johns Hopkins Ion Channel Center, 2009).
About 220 (9.2%) of roughly 2,400 compounds were called active. Only a selection was taken, and actives are over-represented in it overall. A number with no mark means an inactive call.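 Rule for the calls: active = signal change above the mean of dofetilide-free buffer controls plus 3 SD, so a positive margin; inactive = the rest.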

assay: nonspecific flux effects in parental CHO-K1, confirmation, counter-screen for hERG block protection project, cell-based, CHO-K1 parental line, FluxOR thallium flux (AID 1839); conditions: CHO-K1 parental cells, FluxOR thallium flux fluorescence; at 10 µM;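 note: compounds applied alone with no dofetilide to cells lacking hERG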

Row | SMILES | signal change vs control minus 3*SD hit threshold (margin above threshold, higher = more increase)
1 | Cc1cccc(N=Cc2cc(Br)cc(Cl)c2O)c1 | 3.2% (active)
2 | Nc1nnc(SCC(=O)OCc2ccc(F)cc2)s1 | -40.4%
3 | CN(C(=S)NC(=O)c1ccc(F)cc1)C1CCCCC1 | -31.9%
4 | Cc1ccc2nc(NC(=S)NC(=O)c3ccco3)sc2c1 | 13.7% (active)
5 | O=C1C(c2ccccc2)C(c2ccccc2)NC(c2ccccc2)C1c1ccccc1 (configuration not stated) | -27.2%
6 | O=C(NC(=S)N1CCN(c2nc(-c3ccccc3)cs2)CC1)c1cncc(Br)c1 | -12.3%
7 | Cc1ccccc1NC(=O)CN1C(=O)S/C(=C\c2ccc(-c3cccc(C(=O)O)c3C)o2)C1=O | -33.5%
8 | COc1ccccc1N=Nc1ccc(O)c2ncccc12 | -39%
9 | CC(=O)NC(CSC(CC(=O)c1ccco1)c1ccc(C)cc1)C(=O)O (configuration not stated) | -32.8%
10 | Cc1ccc(-c2cc(-c3n[nH]c(=S)o3)c3ccccc3n2)cc1 | -2.6%
11 | NC(=O)C1CCN(C(=O)c2cc3c(s2)CCCC3)CC1 | -20.8%
12 | Cc1ccc(O)c(C(=O)CC(=O)c2ccccc2Cl)c1 | -27.9%
13 | CCOc1ccc(S(=O)(=O)Nc2nc3ccccc3nc2-n2ccc(=NC(=O)c3cccs3)cc2)cc1 | -31.9%
14 | Cc1snnc1C(=O)NC(=S)Nc1ccccc1 | 5.3% (active)
15 | Cc1ccc(NC(=O)CN2C(=O)S/C(=C\c3ccc(-c4cccc(C(=O)O)c4C)o3)C2=O)cc1 | -30.6%
16 | O=C(NC(=S)Nc1cccc([N+](=O)[O-])c1)c1ccco1 | -40.6%
17 | Cc1cc(C)c(C(=O)c2ccc(C(=O)N3CCCCC3)cc2)c(C)c1 | -37.3%
18 | O=C(NC(=S)Nc1nc2ccccc2s1)c1cccs1 | -8.5%
19 | CCOC(=O)c1sc2nc(C)nc(SCC(=O)N(C)C3CCS(=O)(=O)C3)c2c1C (configuration not stated) | -20.4%
20 | Cc1[nH]c(-c2ccccn2)nc(=S)c1Cl | 18.1% (active)
21 | CCCCn1nc(NC(=O)COC)c2cc3ccc(C)cc3nc21 | -27.6%
22 | CCOC(=O)C1CCCN(C(=O)CN2C(=O)c3ccccc3C2=O)C1 (configuration not stated) | -35.1%
23 | N#C/C(=N\Nc1ccccc1F)c1nc(-c2ccccc2)cs1 | -39.4%
24 | COc1ccc(NC(=O)C2CC3CCC2C3)c(OC)c1 (configuration not stated) | -22.3%
25 | CCc1nnc(NC(=O)CSc2nc(-c3ccccc3)cc(-c3ccc(OC)cc3)c2C#N)s1 | -33.2%
26 | O=C(NC(=S)Nc1nc2ccc(F)cc2s1)c1ccco1 | 47% (active)

Row | SMILES | signal change vs control minus 3*SD hit threshold (margin above threshold, higher = more increase)
27 | Cc1nc(-c2ccccc2)cn(O)c1=O | -14.6%
28 | O=C(Nc1nnc(-c2ccc3c(c2)CCCC3)o1)c1ccc(Cl)cc1Cl | -21.2%
29 | COCCn1nnnc1C(c1ccc(C(F)(F)F)cc1)N1CCOCC1 (configuration not stated) | -34%
30 | COc1cc(C(=O)Nc2ccc(O)cc2C(=O)O)ccc1OC(C)=O | -19.9%
31 | O=C(COc1coc(CN2CCc3ccccc3C2)cc1=O)Nc1cccc(Cl)c1 | -31.3%
32 | CCOC(=O)NC(=S)Nc1ccc(C(C)(C)C)cc1Br | -0.4%
33 | O=C(NC(=S)Nc1nc(-c2ccc(Br)cc2)cs1)c1ccco1 | -20.8%
34 | O=[N+]([O-])c1cccc(/C=C/c2nc(C=Nc3ccccc3)c(O)o2)c1 | -34.1%
35 | COc1ccc(C(=O)CC(=O)C(=O)Nc2ccccc2Cl)cc1 | 10.1% (active)
36 | Cc1csc(NC(=S)NC(=O)c2ccccc2)n1 | -14.7%
37 | CCCCN(CCCC)C(=S)NC(=O)c1ccccc1Cl | 39.6% (active)
38 | CN(C(=O)c1ccc(Cl)c(S(=O)(=O)N2CCOCC2)c1)c1ccccc1C(=O)O | -13.3%
39 | Cc1csc2c(N3CCCCC3)ncnc12 | -19.8%
40 | CCOC(=S)NC(=O)c1sc2ccccc2c1Cl | 3% (active)
41 | Cc1ccc(N2CCN(C(=O)N3CCCC3)CC2)cc1C | -15.1%
42 | Cc1ccc(NC(=O)C2C3CCC(O3)C2C(=O)O)cc1C (configuration not stated) | -26%
43 | COc1ccc(S(=O)(=O)N2CCN(C(=O)CNC(=O)c3ccc4c(c3)OCO4)CC2)cc1 | -26.4%
44 | Cc1cc2c(cc(C(=O)OC(C(=O)NCc3ccco3)C(C)C)n2C)o1 (configuration not stated) | -12.7%
45 | Cn1c(=S)[nH]c2sc3c(c2c1=O)CCC(C(C)(C)C)C3 (configuration not stated) | 32% (active)
46 | CCOC(=O)N1CCN(C(=O)c2ccc(C)c(S(=O)(=O)Nc3ccccc3)c2)CC1 | -15%
47 | O=C(CNC(=S)NC(=O)c1ccc(Br)o1)c1ccccc1 | -26.3%
48 | O=C(Nc1cccnc1)c1ccc(COc2cc(Cl)ccc2Cl)o1 | -33.5%
49 | C=CCn1c(=S)[nH]c2nc3c(cc2c1=O)CCCC3 | -15.7%
50 | COc1cccc(NC(=O)CSCc2n[nH]c(=O)[nH]2)c1 | -30%
51 | CC(Nc1ccc(F)cc1)=[N+](C)CCNS(=O)(=O)c1ccc(Cl)cc1 | -34.8%
52 | O=C(NC(=S)N1CCc2ccccc21)c1ccccc1 | -2.8%
